We go through 18 compounds from PubChem BioAssay.

The inhibition is the change of the read-out against control, counted positive when it falls.

A number with no mark means an inactive call. For part of these data: Results with a measured potency or affinity are listed apart. Calls of active or inactive are those of the source. Unless noted, how the calls were made is not given here.

Experiment [1] can be described thus: antimalarial activity against Dd2 strain (AID 2302;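 active means growth inhibition above 50% at the single 2 µM test dose, taken to imply half-maximal potency below 2 µM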;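 further: 0% = DMSO untreated growth and 100% = chloroquine plus artemisinin killed control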). The conditions noted are these: P. falciparum Dd2 in RBCs, LDH growth readout, 72 h; at 2 µM; hits give high values.
Experiment [2] can be described thus: human hepatoma cell viability loss – ATP luminescence, cytotoxicity control for P. falciparum antimalarial project, primary screen (AID 2303;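 active means inhibition above 50%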;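 further: 0% = DMSO wells and 100% = digitonin-killed cells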). The note with it: HepG2 viability, 24-48 h, at 10 µM, hits give high values.
Experiment [3] addresses L-lactate dehydrogenase (Plasmodium falciparum (isolate CDC / Honduras)) (UniProt Q27743). The experiment in a line: PfLDH activity inhibition – cell lysate, 3D7 strain, counter-screen for P. falciparum growth inhibition project (AID 2304).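 Further: 0% = vehicle and 100% = reference inhibitor.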 The conditions noted are these: P. falciparum 3D7 crude extract, LDH APAD/NBT absorbance; at 2 µM; hits give high values. (A counterscreen serves to expose hits that act by an unwanted route or on another target.)

Experiment [4] in a line: inhibition of 3D7 malaria parasite growth – strain 3D7 (AID 2306).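 Further: 0% = DMSO wells and 100% = chloroquine plus artemisinin control wells.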 The conditions noted are these: P. falciparum 3D7 erythrocytic growth, LDH absorbance, 72 h; at 2 µM; hits give high values.
Experiment [5] has as its target Calcium-dependent protein kinase 1 (Plasmodium falciparum (isolate 3D7)) (UniProt P62344). The experiment in a line: PfCDPK1 kinase inhibitors, biochemical, TCAMS library (AID 1159585; cut-off not given, nearly all actives have IC50 up to about 0.98 µM;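 further: inhibitors leave more ATP so luminescence rises with inhibition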). The note with it: recombinant PfCDPK1, Kinase-Glo ATP depletion luminescence. For orientation: In Kinase-Glo more light means more ATP remaining.
The target of experiment [6] is Plasmodium falciparum protein kinase 6 (PK6, PF3D7_1337100) (UniProt Q8IDW1). Put plainly: PfPK6 kinase inhibitors, biochemical, TCAMS library (AID 1159586). The conditions noted are these: recombinant PfPK6, Kinase-Glo ATP depletion luminescence.
Experiment [7] has as its target Protein kinase 7 (PK7), Plasmodium falciparum 3D7 (PF3D7_0213400) (UniProt Q7YTF7). The experiment in a line: inhibition of Plasmodium PK7 catalytic activity – biochemical, TCAMS antimalarial set, Kinase-Glo luminescence (AID 1159587). The conditions noted are these: recombinant PfPK7, Kinase-Glo ATP depletion luminescence.
Experiment [8] deals with Calcium-dependent protein kinase 4 (Plasmodium falciparum (isolate 3D7)) (UniProt Q8IBS5). Put plainly: PfCDPK4 kinase inhibitors, biochemical, TCAMS library (AID 1159588; cut-off not given, nearly all actives have IC50 up to about 0.91 µM). The conditions noted are these: recombinant PfCDPK4, Kinase-Glo ATP depletion luminescence.
Sequence of Calcium-dependent protein kinase 4 (Plasmodium falciparum (isolate 3D7)) (Q8IBS5 whole entry, looked up): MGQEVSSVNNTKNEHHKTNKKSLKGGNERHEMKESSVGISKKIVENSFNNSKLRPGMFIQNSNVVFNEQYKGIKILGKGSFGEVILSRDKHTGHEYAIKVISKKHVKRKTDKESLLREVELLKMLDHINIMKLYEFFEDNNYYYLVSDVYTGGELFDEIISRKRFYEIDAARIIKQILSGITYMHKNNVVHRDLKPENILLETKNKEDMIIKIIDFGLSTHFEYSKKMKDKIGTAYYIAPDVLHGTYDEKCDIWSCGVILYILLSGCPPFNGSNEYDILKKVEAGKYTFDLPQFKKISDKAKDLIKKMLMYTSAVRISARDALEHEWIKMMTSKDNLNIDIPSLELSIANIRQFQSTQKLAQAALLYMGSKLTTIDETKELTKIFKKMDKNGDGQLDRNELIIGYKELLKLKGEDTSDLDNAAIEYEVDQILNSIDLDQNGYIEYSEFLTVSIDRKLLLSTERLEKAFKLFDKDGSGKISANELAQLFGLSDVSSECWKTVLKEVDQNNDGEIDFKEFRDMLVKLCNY

Sequence of L-lactate dehydrogenase (Plasmodium falciparum (isolate CDC / Honduras)) (Q27743 whole entry, looked up): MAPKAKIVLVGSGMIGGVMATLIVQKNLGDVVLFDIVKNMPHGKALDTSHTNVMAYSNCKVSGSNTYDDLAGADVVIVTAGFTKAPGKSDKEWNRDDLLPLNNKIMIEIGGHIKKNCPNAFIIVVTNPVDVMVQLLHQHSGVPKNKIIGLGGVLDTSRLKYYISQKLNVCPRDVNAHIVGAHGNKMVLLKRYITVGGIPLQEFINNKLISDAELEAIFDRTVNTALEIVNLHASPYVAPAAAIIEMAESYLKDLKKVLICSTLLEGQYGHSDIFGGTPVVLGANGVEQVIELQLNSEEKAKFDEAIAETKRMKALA
Sequence of Protein kinase 7 (PK7), Plasmodium falciparum 3D7 (PF3D7_0213400) (Q7YTF7 1-343): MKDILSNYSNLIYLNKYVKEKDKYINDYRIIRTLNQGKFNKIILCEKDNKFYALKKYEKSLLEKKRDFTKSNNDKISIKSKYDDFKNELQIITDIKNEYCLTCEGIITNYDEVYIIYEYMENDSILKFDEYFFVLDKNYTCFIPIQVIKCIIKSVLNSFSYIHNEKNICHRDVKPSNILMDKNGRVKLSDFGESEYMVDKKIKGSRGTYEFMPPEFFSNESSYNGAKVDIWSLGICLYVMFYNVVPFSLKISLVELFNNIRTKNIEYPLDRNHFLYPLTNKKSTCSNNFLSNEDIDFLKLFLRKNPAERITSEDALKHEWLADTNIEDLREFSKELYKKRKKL
Sequence of Calcium-dependent protein kinase 1 (Plasmodium falciparum (isolate 3D7)) (P62344 whole entry, looked up): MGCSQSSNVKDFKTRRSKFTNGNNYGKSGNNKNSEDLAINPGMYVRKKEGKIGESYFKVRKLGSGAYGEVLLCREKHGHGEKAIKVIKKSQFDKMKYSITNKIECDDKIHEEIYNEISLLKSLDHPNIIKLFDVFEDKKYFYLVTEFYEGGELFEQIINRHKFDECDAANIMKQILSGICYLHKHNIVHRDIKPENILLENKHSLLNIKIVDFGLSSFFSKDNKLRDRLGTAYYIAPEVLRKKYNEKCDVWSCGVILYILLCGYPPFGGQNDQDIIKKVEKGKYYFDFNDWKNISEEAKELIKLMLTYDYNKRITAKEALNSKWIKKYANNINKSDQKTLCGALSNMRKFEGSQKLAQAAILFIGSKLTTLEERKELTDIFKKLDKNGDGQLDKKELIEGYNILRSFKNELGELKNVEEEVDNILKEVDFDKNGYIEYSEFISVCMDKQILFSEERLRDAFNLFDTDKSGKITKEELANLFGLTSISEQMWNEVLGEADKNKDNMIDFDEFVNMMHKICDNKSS
Sequence of Plasmodium falciparum protein kinase 6 (PK6, PF3D7_1337100) (Q8IDW1 1-305): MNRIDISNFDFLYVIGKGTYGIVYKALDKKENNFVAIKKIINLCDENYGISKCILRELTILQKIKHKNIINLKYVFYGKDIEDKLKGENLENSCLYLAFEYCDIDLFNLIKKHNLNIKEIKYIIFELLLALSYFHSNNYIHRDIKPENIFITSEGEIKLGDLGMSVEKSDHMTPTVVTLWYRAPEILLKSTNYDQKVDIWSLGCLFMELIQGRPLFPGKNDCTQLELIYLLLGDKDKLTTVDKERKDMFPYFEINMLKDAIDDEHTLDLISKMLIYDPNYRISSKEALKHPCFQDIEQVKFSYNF

`COc1ccc2ccccc2c1CCCCN1CCN(CC(c2ccc(F)cc2)N2CCC(N3CCCC3)CC2)CC1` (centres undefined): the growth inhibition in experiment [1] is 73% (active); in experiment [4], 99% (active). Further, the results for the inhibition in experiment [2] and in experiment [3] were 74% (active) and 7%, respectively. In addition, the outcome in experiment [5], in experiment [6], in experiment [7] and in experiment [8] was inactive.

As for `COc1cccc(-c2cc(-c3ccc(NC(=O)c4ccccc4)cc3)c3c(N)ncnc3n2)c1`, the figures for the growth inhibition in experiment [1] and in experiment [4] were 98% (active) and 99% (active), respectively. Further, the inhibition in experiment [2] is -4%; in experiment [3], 0%. Also, the result in experiment [5], in experiment [6], in experiment [7] and in experiment [8] was inactive.

On to `OCC1CCN(Cc2cccc(-c3ccc(-c4nc5ccc(C(F)(F)F)cc5[nH]4)cc3)c2)CC1`, for which the growth inhibition in experiment [1] was 95% (active); in experiment [4], 101% (active). Further, the inhibition in experiment [2] was 25%; in experiment [3], -3%. The result in experiment [5], in experiment [6], in experiment [7] and in experiment [8] was inactive.

On to `COc1ccc(O)c(C(=O)NCCc2ccc(OC)c(-c3ccc(C(C)(C)C)cc3)c2)c1`, for which the growth inhibition was 91% (active) in experiment [1] and 88% (active) in experiment [4]. The figures for the inhibition in experiment [2] and in experiment [3] were 11% and 5%, respectively. In addition, the outcome in experiment [5], in experiment [6], in experiment [7] and in experiment [8] was inactive.

Take `O=C(N[C@@H](CC1CCCCC1)C(=O)NCc1cccc2ccccc12)c1ccc(O)c(-c2ccc(Cl)c(Cl)c2)c1`: the growth inhibition was 99% (active) in experiment [1] and 97% (active) in experiment [4]. The inhibition in experiment [2] was -9%; in experiment [3], 2%. Further, the result in experiment [5], in experiment [6], in experiment [7] and in experiment [8] was inactive.

Turning to `CNC(=O)Cc1ccc(C(=O)Nc2cccc(-c3ccc(-c4nc5c(C)cccc5[nH]4)s3)c2)cc1`, the results for the growth inhibition in experiment [1] and in experiment [4] were 25% and 91% (active), respectively. The inhibition was 66% (active) in experiment [2] and 0% in experiment [3]. In addition, the result in experiment [5], in experiment [6], in experiment [7] and in experiment [8] was inactive.

As for `Cc1cccc(-c2nn(-c3ccccc3)cc2C(=O)Nc2nnc(C)o2)c1`, the growth inhibition in experiment [1] was 63% (active); in experiment [4], 84% (active). Besides, the inhibition is 38% in experiment [2] and 4% in experiment [3]. The outcome in experiment [5], in experiment [6], in experiment [7] and in experiment [8] was inactive.

For `CC(CN(C)C)C(=O)Nc1ccc(-c2ccc(-c3nc4ccc(F)cc4[nH]3)cc2)cc1` (centres undefined), the growth inhibition in experiment [1] is 95% (active); in experiment [4], 101% (active). Also, the values for the inhibition in experiment [2] and in experiment [3] were 14% and -2%, respectively. In addition, the outcome in experiment [5], in experiment [6], in experiment [7] and in experiment [8] was inactive.

On to `CN(CCCN(C)c1cc(NC(=O)c2ccc(F)cc2)ccn1)Cc1cccc(F)c1`, for which the results for the growth inhibition in experiment [1] and in experiment [4] were 60% (active) and 83% (active), respectively. The inhibition in experiment [2] was -5%; in experiment [3], -1%. Also, the result in experiment [5], in experiment [6], in experiment [7] and in experiment [8] was inactive.

`OC1CCCN(Cc2ccc(-c3ccc(-c4nc5ccc(F)cc5[nH]4)cc3)cc2)C1` (centres undefined): the growth inhibition in experiment [1] was 79% (active); in experiment [4], 100% (active). The inhibition is 55% (active) in experiment [2] and 2% in experiment [3]. Also, the result in experiment [5], in experiment [6], in experiment [7] and in experiment [8] was inactive.

Take `COc1ccc2c(NN=C(C)c3ccccn3)cc(C)nc2c1`: the growth inhibition in experiment [1] is 51% (active); in experiment [4] it was 102% (active). Besides, the inhibition in experiment [2] is 33%; in experiment [3], -5%. Moreover, the result in experiment [5], in experiment [6], in experiment [7] and in experiment [8] was inactive.

Consider `N=c1n(CCN2CCCCC2)c2ccccc2n1CC(=O)c1cccc([N+](=O)[O-])c1`, for which the figures for the growth inhibition in experiment [1] and in experiment [4] were 0% and 94% (active), respectively. Further, the inhibition in experiment [2] was 10%; in experiment [3], -1%. The result in experiment [5], in experiment [6], in experiment [7] and in experiment [8] was inactive.

Consider `COc1cccc(CN2CCCC(OC(c3ccc(F)cc3)c3ccc(F)cc3)C2)c1O` (centres undefined), for which the growth inhibition in experiment [1] and in experiment [4] was 95% (active) each time. Further, the values for the inhibition in experiment [2] and in experiment [3] were 8% and 5%, respectively. Moreover, the result in experiment [5], in experiment [6], in experiment [7] and in experiment [8] was inactive.

With `COc1ccc(NC(=O)/C=C/c2ccccc2Cl)cc1OCCN1CCC(O)(c2ccc(Cl)c(C(F)(F)F)c2)CC1`, the figures for the growth inhibition in experiment [1] and in experiment [4] were 9% and 101% (active), respectively. Moreover, the inhibition in experiment [2] was 37%; in experiment [3], -1%. Moreover, the result in experiment [5], in experiment [6], in experiment [7] and in experiment [8] was inactive.

Consider `N#Cc1ccc(NC(=O)N2CCCN(CCCCCNC(=O)/C=C/c3ccc(Cl)c(Cl)c3)CC2)cc1`, for which the growth inhibition in experiment [1] is 4%; in experiment [4] it was 100% (active). Besides, the inhibition in experiment [2] was 32%; in experiment [3], 0%. In addition, the outcome in experiment [5], in experiment [6], in experiment [7] and in experiment [8] was inactive.

Take `FC(F)(F)c1ccc2nc(-c3ccc(-c4ccc(CN5CCN(c6cnccn6)CC5)cc4)s3)[nH]c2c1`: the growth inhibition is 99% (active) in experiment [1] and 101% (active) in experiment [4]. Also, the inhibition in experiment [2] is 23%; in experiment [3], -7%. For the same compound, the result in experiment [5], in experiment [6], in experiment [7] and in experiment [8] was inactive.

As to `CC(C)(C)c1ccc(S(=O)(=O)Nc2cc(Cl)ccc2Cn2ccc(N3CCNCC3)nc2=O)cc1`, the results for the growth inhibition in experiment [1] and in experiment [4] were 74% (active) and 95% (active), respectively. The inhibition in experiment [2] is -9%; in experiment [3], 2%. Also, the outcome in experiment [5], in experiment [6], in experiment [7] and in experiment [8] was inactive.

For `COc1ccc(Cl)c(CC2c3cc(O)c(Cl)cc3CCN2C)c1` (centres undefined), the growth inhibition in experiment [1] was 72% (active); in experiment [4], 98% (active). Moreover, the inhibition in experiment [2] is 9%; in experiment [3], -1%. Besides, the outcome in experiment [5], in experiment [6], in experiment [7] and in experiment [8] was inactive.
